# Records with an inconclusive call do not appear. Calls of active or inactive are those of the source. Calls follow the shape of the full dose curve.
# Experiment: Natriuretic polypeptide receptor (hNpr1) antagonism - Pilot counterscreen GloSensor control cell line (AID 1347045)
# Conditions: HEK293 cGMP GloSensor cells, SNP-stimulated luminescence, 20 min; series mostly up to 38.3 µM; activity change, negative = inhibition: at the top concentration
# How it was run: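 This counterscreen uses HEK293 cells expressing the GIP/pGS-40F cGMP biosensor. Compound-treated cells are challenged with 50 uM sodium nitroprusside, and the luciferase signal is compared before and after stimulation.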
# % is scaled to controls: 0 for no effect and ±100 for the full control effect; potency is read from the fitted curve at half-maximal effect.
Structure (SMILES),"activity change, negative = inhibition",Potency
N#C/C(=C\c1ccc(O)c(O)c1)C(=O)NCCCc1ccccc1,-6.67% (inactive),
CCC1C(=O)OCC1Cc1cncn1C (stereo not given),,inactive
C[N+](C)(C)CCOP(=O)(O)OP(=O)([O-])OC[C@H]1O[C@@H](n2ccc(N)nc2=O)[C@H](O)[C@@H]1O,1.44% (inactive),
O=C(O)/C=C/C(O)c1ccc(Cl)cc1 (stereo not given),0.472% (inactive),
CCNC(=O)[C@H]1O[C@@H](n2cnc3c(N)nc(NCCc4ccc(CCC(=O)O)cc4)nc32)[C@H](O)[C@@H]1O,11.8% (inactive),
C=CC(N)CCC(=O)O (stereo not given),0.73% (inactive),
COc1ccc(/C=C/C(=O)Nc2ccccc2C(=O)O)cc1OC,,1850 nM (active)
CCN1/C(=C/C(C)=O)Sc2ccc(OC)cc21,28.1% (inactive),
CC(N)C(=O)OC(C)(C)Cc1ccc(Cl)cc1 (stereo not given),0.111% (inactive),
CN1CC(=O)N/C1=N/C(=O)Nc1cccc(Cl)c1,-10.1% (inactive),

# Source: PubChem BioAssay (NCATS)
